Screening data deposited in PubChem by National Center for Advancing Translational Sciences (NCATS).
In the library only some 14% were active in any assay of this set; here they are far more common.
Sm TGR block: qHTS Assay for the Inhibitors of Schistosoma Mansoni Peroxiredoxins; Schistosoma mansoni thioredoxin glutathione reductase (TGR), Q962Y6; purified TGR, DTNB reduction, TNB absorbance 405 nm; Potency, µM (doses to about 114 µM), usual class: inhibitors; 360,000 tested, 3% active; also: nearly all actives have a fitted effect of over 60% in size
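First, TGR (20 nM dispensed) and NADPH were mixed with compound. Second, a 15 min room-temperature incubation followed. Third, further NADPH and then DTNB were added to start the reaction. Finally, TNB absorbance was monitored kinetically.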
HCMV inh: qHTS Assay for inhibitors of the human cytomegalovirus (HCMV) | HFF cells, HCMV-luciferase reporter, 72 h; stronger effect = lower value | activity change, negative = inhibition, % at 57.5 µM | 410,000 tested, 4.5% active; in the data active = activity change below about -60%; inconclusive = no clear call, values can overlap the other calls; inactive = above about -39%
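HFF cells seeded 16 h at 37C, treated with compounds, infected with luciferase-reporter HCMV at MOI 1 PFU/cell; luciferase read at 72 h post infection, normalized to buffer-only and Salinomycin controls.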
Pf growth 48h: Primary qHTS for delayed death inhibitors of the malarial parasite plastid, 48 hour incubation | P. falciparum luciferase growth in erythrocytes, 48 h | Potency, µM (titrated, usually from 28.7 µM), usual class: inhibitors | 310,000 tested, 5.9% active | AID 504832, 2011
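Erythrocytes infected with P. falciparum carrying an integrated firefly luciferase reporter (2% hematocrit, 0.1% parasitemia final) were exposed to compounds in RPMI 1640 with 0.5% Albumax at 37 C, 5% CO2. Growth inhibition was scored as reduced luminescence.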
Pf growth 96h: Primary qHTS for delayed death inhibitors of the malarial parasite plastid, 96 hour incubation; P. falciparum luciferase reporter growth, 96 h; Potency, µM (titrated, usually from 28.7 µM), usual class: inhibitors; 320,000 tested, 6.9% active; AID 504834, 2011
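Two-generation exposure (96 h) targets delayed-death phenotype. Reporter parasites carrying integrated firefly luciferase, in red cells at 2% hematocrit and 0.05% parasitemia final, kept at 37 C, 5% CO2; luminescence loss indicates inhibition.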
FBPA Giardia inh: qHTS Assay for Inhibitors of Fructose-1,6-bisphosphate Aldolase from Giardia Lamblia; purified Giardia FBPA; Potency, µM (titrated, usually from 59.6 µM), actives largely listed as inhibitors; 290,000 tested, 0.71% active; A8B2U2; AID 2451, 2010; also: nearly all actives have a fitted effect of over 55% in size
Target sequence (A8B2U2 whole entry, looked up): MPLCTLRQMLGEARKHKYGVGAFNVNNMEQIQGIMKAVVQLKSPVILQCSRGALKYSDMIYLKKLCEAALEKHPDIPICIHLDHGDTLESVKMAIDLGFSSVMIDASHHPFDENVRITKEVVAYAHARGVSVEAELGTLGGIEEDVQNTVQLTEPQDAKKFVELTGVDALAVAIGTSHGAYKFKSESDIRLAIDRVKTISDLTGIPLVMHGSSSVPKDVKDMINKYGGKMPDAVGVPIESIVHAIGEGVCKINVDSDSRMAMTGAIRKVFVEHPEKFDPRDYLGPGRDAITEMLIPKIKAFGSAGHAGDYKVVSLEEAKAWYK
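Giardia FBPA (40 nM reagent) was preincubated 10 min at RT with compound (up to 57.5 uM final), then substrate plus GAPDH/TPI/NAD/arsenate coupling system with diaphorase/resazurin was added; resorufin fluorescence (525/598 nm) was read after 20 min.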
Each line names hits and unclear results; the compound was inactive in the other large screens. Unless noted, calls follow the shape of the dose curve; as a rule, active = well fitted curve in the direction sought with a large enough effect; inconclusive = small, poorly fitted or top-dose-only effect, or another doubt; inactive = no such curve, though single readings can be large; an effect the other way counts as inactive or inconclusive.

O=c1cc(-c2ccc(F)cc2F)[nH]c2ccc(F)cc12	none (no result: Sm TGR block, HCMV inh, Pf growth 48h, Pf growth 96h)
CCOC(=O)c1c(S(=O)(=O)Nc2ccc(C)c(F)c2)c(C)n(C)c1C	Pf growth 96h 9.3µM (no result: FBPA Giardia inh)
Cc1ccc([C@@H]2CC(=O)[C@@H]3CN(S(=O)(=O)c4ccccc4C)[C@H](c4ccc(Cl)cc4)C[C@@H]3N2S(=O)(=O)c2ccc(C)cc2)cc1	HCMV inh -94 (no result: Sm TGR block, Pf growth 48h, Pf growth 96h, FBPA Giardia inh)
Clc1ccccc1-c1nc(-c2ccncc2)no1	none
Cn1c2ccccc2c(=O)c2cc(C#Cc3ccc(N)cc3)ccc21	Pf growth 96h inconclusive
CCn1c2ccccc2c2cc(NC(=O)CSc3nnc(-c4ccc(OC)c(OC)c4)n3N)ccc21	Pf growth 48h inconclusive, Pf growth 96h inconclusive
COc1cccc(NC(=O)CCNC(=O)N2CC(=O)Nc3ccccc32)c1	Pf growth 96h inconclusive (no result: FBPA Giardia inh)
CCCCCC(C(=O)O)C(C)CC(=O)NC1CCCCC1 (centres undefined)	Pf growth 96h 13µM
Cc1ccc2[nH]c(=O)c(CN(Cc3nnnn3Cc3ccccc3)C3CCCC3)cc2c1	Sm TGR block inconclusive, Pf growth 48h 13µM
CCOC(=O)C1CCCN(C(=O)c2cn(C)c(=O)c3cc(OC)c(OC)cc23)C1 (centres undefined)	Pf growth 96h 6.6µM
Cc1ccc2nc(/N=C(\N)NC(=O)NC3CCCCC3)nc(C)c2c1	HCMV inh -65, Pf growth 48h inconclusive, Pf growth 96h inconclusive
CC(=O)N1CCc2ccc(S(=O)(=O)N3CCc4ccccc43)cc21	HCMV inh inconclusive, Pf growth 48h 13.1µM
CC1CCN(C(=O)CN2C(=O)NC(c3ccccc3)(c3ccccc3)C2=O)CC1	Pf growth 48h inconclusive, Pf growth 96h inconclusive (no result: FBPA Giardia inh)
CCCN(CC1CC1)C(=O)CSc1ncnc2sc(C)c(C)c12	HCMV inh -83 (no result: Pf growth 48h)
O=C(NCO)c1cccnc1	none (no result: Sm TGR block, Pf growth 48h, Pf growth 96h)
C[C@H](CO)N1C[C@H](C)[C@@H](CN(C)C(=O)c2ccncc2)OCc2cn(nn2)CCCC1=O	none (no result: Sm TGR block, Pf growth 48h, Pf growth 96h, FBPA Giardia inh)
COC(=O)CCC(=O)NN1C(=O)c2ccccc2C1=O	HCMV inh -68.2
CCN(CC)c1nc2ccccc2c(N)c1-c1ccccc1	Pf growth 48h 15µM (no result: FBPA Giardia inh)
COC(=O)C1=C(C)NC2=C(C(=O)CC(c3cccs3)C2)C1c1ccsc1 (centres undefined)	none
COc1ccc2cc3cc(C(=O)Nc4cc(C)c(Cl)cc4OC)oc3nc2c1	none (no result: Pf growth 48h, Pf growth 96h, FBPA Giardia inh)
COc1ccc(C2CC(=O)C3=C(C2)NC(C)=C(C(=O)Nc2ccccc2C)C3c2coc3ccc(C)cc3c2=O)cc1OC (centres undefined)	Pf growth 48h 2.3µM, Pf growth 96h inconclusive
CCCC(=O)NC(c1ccccc1OC)c1ccc2cccnc2c1O (centres undefined)	Pf growth 48h 1.7µM, Pf growth 96h inconclusive (no result: HCMV inh)
C[C@@H](NC(=O)c1[nH]cnc1C(=O)Nc1cccc(Cl)c1)c1ccccc1	HCMV inh -79, Pf growth 48h inconclusive, Pf growth 96h inconclusive (no result: FBPA Giardia inh)
COc1ccc(NC(=O)CN2C(=O)C(c3ccc(C)cc3)=NC23CCCCCC3)cc1Cl	none (no result: Pf growth 48h, Pf growth 96h, FBPA Giardia inh)
O=C1CC(N2CCC(c3nc4ccccc4[nH]3)CC2)C(=O)N1c1cccc(F)c1 (centres undefined)	Sm TGR block inconclusive
CC(CC(c1ccccc1)c1ccccc1)NC(C)(C)C (centres undefined)	none (no result: Sm TGR block, Pf growth 48h, Pf growth 96h, FBPA Giardia inh)
O=C(c1ccccc1)c1c2c(cc3sc4ccccc4[n+]13)-c1cccc3cccc-2c13	HCMV inh -103, Pf growth 48h 0.93µM, Pf growth 96h 0.47µM
CCOc1ccccc1C(=O)Nc1ccc(S(=O)(=O)N(Cc2ccccc2)c2ccccc2)cc1	none (no result: Pf growth 48h, Pf growth 96h, FBPA Giardia inh)
Cc1cc(Cl)c(OCCOCCN2CCCC(C)C2)c(Br)c1 (centres undefined)	Pf growth 48h inconclusive, FBPA Giardia inh inconclusive
COc1ccc(-c2nnn(CC(=O)N(CC(=O)NC3CCCC3)Cc3cccs3)n2)cc1OC	none (no result: Pf growth 96h)
COc1c(C(O)CC(C)C)ccc2c1C(=O)OCc1cc(C)cc(O)c1O2 (centres undefined)	Sm TGR block inconclusive
COc1ccc(/C=N/N=C/c2ccc(OC)c(O)c2)cc1O	Pf growth 48h inconclusive (no result: FBPA Giardia inh)
COc1ccccc1Cn1cc(C(=O)c2ccc(Cl)cc2)c(=O)c2ccccc21	HCMV inh -101 (no result: Pf growth 48h, Pf growth 96h, FBPA Giardia inh)
O=C(c1ccccc1)c1nc[nH]c1C(=O)Nc1ccccc1	HCMV inh -65, Pf growth 48h inconclusive
COc1ccc(N2CC(NC(=O)c3ccc4c(c3)OCO4)CC2=O)cc1OC (centres undefined)	none (no result: Pf growth 48h, Pf growth 96h, FBPA Giardia inh)
Cc1cc(C)c(C)c(S(=O)(=O)N2CCN(CC(=O)c3c(N)n(Cc4ccccc4)c(=O)n(C)c3=O)CC2)c1C	Pf growth 48h 5.9µM, Pf growth 96h inconclusive
Cc1cc(C)nc(NC(=NCCc2c[nH]c3ccccc23)NC(=O)Nc2cccc([N+](=O)[O-])c2)n1	Pf growth 48h 3.3µM
O=C(COC(=O)/C=C/c1ccccc1)NC1CCCC1	none (no result: Sm TGR block, Pf growth 48h, Pf growth 96h, FBPA Giardia inh)
COC(=O)CN(c1cc([N+](=O)[O-])ccc1OC)S(C)(=O)=O	Pf growth 96h 15µM
COc1cc2c(cc1OC)-c1c(OC)c(OC)cc3c1[C@H](C2)N(C)CC3	Pf growth 48h inconclusive, Pf growth 96h 3.7µM, FBPA Giardia inh inconclusive
COC(=O)C(CCCCNC(=O)OCc1ccccc1)NC(=O)CN (centres undefined)	Sm TGR block 79µM, Pf growth 96h inconclusive
COc1ccccc1CNC(=O)CCC(=O)N1Cc2cccc(OC)c2Oc2ncccc21	Pf growth 96h 9.3µM (no result: FBPA Giardia inh)
COc1nc(Nc2ccc(OC)c(Cl)c2)nc(OC)n1	Pf growth 48h 8.3µM
Cc1nc2ccccc2c(=O)n1NC(=O)Cc1ccc(Br)cc1	none
COc1ccccc1-c1cncnc1-n1ccnc1	none (no result: Sm TGR block, HCMV inh, Pf growth 48h, Pf growth 96h)
CCn1c(-c2cc(-c3ccc(C)cc3)nc3ccccc23)n[nH]c1=S	Pf growth 48h inconclusive, Pf growth 96h 17µM
NNC(=O)CCN(Cc1ccco1)S(=O)(=O)c1ccc(Cl)cc1	HCMV inh -67, Pf growth 48h inconclusive, Pf growth 96h inconclusive
